# Test results taken from PubChem BioAssay (Tox21).
# Values without a mark were called inactive. Inconclusive results are not listed. Activity calls are given as the source filed them. Unless noted, calls come from the whole dose curve; as a rule, active = well fitted curve in the direction sought with a large enough effect in the repeat runs; inconclusive = weak or mixed curves; inactive = no such curve, though single readings can be large; an effect the other way counts as inactive or inconclusive.
# Columns and labels:
# [1] = qHTS assay to identify small molecule agonists of H2AX - cell viability counter screen (AID 1224847; calls by dose curve; note: nearly all actives have a fitted effect of over 30% in size; note: potency is the fitted concentration of half-maximal effect;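 for activity change, negative = cytotoxicity: wild-type CHO-K1 cells; top concentration of the series differs between compounds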)
# Summary of the method: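 CHO-K1 wt, 1000 cells/well, o/n 37C; cpds 15 conc, 3 h 37C, 0.76% DMSO; CellTiter-Glo, 30 min RT, luminescence.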
# [2] = qHTS assay to identify small molecule antagonists of the estrogen related receptor (ERR) signaling pathway from Tox21 library (AID 1224848); note: nearly all actives have a fitted effect of over 50% in size; note: potency is the fitted concentration of half-maximal effect
# Summary of the method: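 Luciferase luminescence (ONE-Glo, 30 min room temperature) was the read-out. Cells of the NTP-supplied ERR line, 2,000 per well, were given 6 h at 37 C before compound addition in DMSO and 18 h exposure at 37 C.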
# [3] = qHTS assay to identify small molecule agonists of the estrogen related receptor (ERR) signaling pathway from Tox21 library (AID 1224849; calls by dose curve; note: nearly all actives have a fitted effect of over 15% in size); details: ERR reporter cell line, ONE-Glo luciferase, 18 h; at 92.4 µM (top of the series) unless noted
# Summary of the method: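 Luminescent agonist read-out (One-Glo, 30-minute room-temperature incubation) following 18-hour compound treatment at 37 C of the ERR cell line, which had been plated 6 hours before dosing.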
# [4] = qHTS RealTime-Glo MT Cell Viability Assay in HEK293 cells - 32 hour (AID 1224868); note: nearly all actives have a fitted effect of over 50% in size; note: potency is the fitted concentration of half-maximal effect
# Summary of the method: (§1)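 Tox21 10K qHTS, HEK293, 600 cells/well, RealTime-Glo reagent co-dispensed with cells; 5 h preincubation, compound by pintool, 37 C, luminescence at 0–40 h.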
# [5] = qHTS RealTime-Glo MT Cell Viability Assay in HepG2 cells - 40 hour (AID 1224870); note: nearly all actives have a fitted effect of over 50% in size; note: potency is the fitted concentration of half-maximal effect
# Summary of the method: (§2)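 Real-time viability: cells seeded at 600 per well together with NanoLuc and cell-permeant prosubstrate, compounds added after 5 h incubation. Luminescence tracked at 0, 8, 16, 24, 32 and 40 h of exposure.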
# [6] = A CellTox Green Cytotoxicity Assay to monitor cytotoxicity in HEK293 cells - 40 hour (AID 1224871); note: nearly all actives have a fitted effect of over 45% in size; note: potency is the fitted concentration of half-maximal effect
# Summary of the method: (§3)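 Fluorescence from a DNA-binding dye excluded by viable cells was measured repeatedly in the same HEK293 wells (600 cells/well) during continuous compound exposure at 37 C. Each assay gives one read point: 0, 8, 16, 24, 32 or 40 h.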
# [7] = qHTS RealTime-Glo MT Cell Viability Assay in HEK293 cells - 16 hour (AID 1224872); note: nearly all actives have a fitted effect of over 50% in size; note: potency is the fitted concentration of half-maximal effect; for activity change, negative = cytotoxicity: top concentration of the series differs between compounds
# Summary of the method: as §1
# [8] = qHTS RealTime-Glo MT Cell Viability Assay in HepG2 cells - 8 hour (AID 1224873); note: nearly all actives have a fitted effect of over 55% in size; note: potency is the fitted concentration of half-maximal effect
# Summary of the method: as §2
# [9] = qHTS RealTime-Glo MT Cell Viability Assay in HEK293 cells - 40 hour (AID 1224874); details: RealTime-Glo luminescence; max response: stronger effect = lower value; note: nearly all actives have a fitted effect of over 50% in size; note: potency is the fitted concentration of half-maximal effect
# Summary of the method: (§4)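 Luminescence, which tracks viable cell number through reduction of the prosubstrate to a NanoLuc substrate, was read over continuous 37 C culture. Cells (600/well) were premixed with reagent and rested 5 h before 23 nL of compound in DMSO was pinned.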
# [10] = A CellTox Green Cytotoxicity Assay to monitor cytotoxicity in HEK293 cells - 24 hour (AID 1224875); note: nearly all actives have a fitted effect of over 45% in size; note: potency is the fitted concentration of half-maximal effect
# Summary of the method: as §3
# [11] = A CellTox Green Cytotoxicity Assay to monitor cytotoxicity in HepG2 cells - 16 hour (AID 1224876); note: nearly all actives have a fitted effect of over 45% in size; note: potency is the fitted concentration of half-maximal effect
# Summary of the method: (§5)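 Real-time cytotoxicity: fluorescence of a cell-impermeant cyanine dye binding DNA of dead HepG2 cells, measured repeatedly (0–40 h) during compound exposure at 37 C. Cells seeded 600/well with reagent, dosed after 5 h.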
# [12] = A CellTox Green Cytotoxicity Assay to monitor cytotoxicity in HepG2 cells - 24 hour (AID 1224878); note: nearly all actives have a fitted effect of over 45% in size; note: potency is the fitted concentration of half-maximal effect
# Summary of the method: as §5
# [13] = A CellTox Green Cytotoxicity Assay to monitor cytotoxicity in HepG2 cells - 40 hour (AID 1224879); note: nearly all actives have a fitted effect of over 40% in size; note: potency is the fitted concentration of half-maximal effect
# Summary of the method: as §5
# [14] = qHTS RealTime-Glo MT Cell Viability Assay in HEK293 cells - 0 hour (AID 1224880); note: nearly all actives have a fitted effect of over 45% in size; note: potency is the fitted concentration of half-maximal effect; for activity change, negative = cytotoxicity: top concentration of the series differs between compounds
# Summary of the method: as §4
# [15] = A CellTox Green Cytotoxicity Assay to monitor cytotoxicity in HEK293 cells - 32 hour (AID 1224881); note: nearly all actives have a fitted effect of over 40% in size; note: potency is the fitted concentration of half-maximal effect
# Summary of the method: as §3
# [16] = qHTS RealTime-Glo MT Cell Viability Assay in HepG2 cells - 24 hour (AID 1224867); note: nearly all actives have a fitted effect of over 50% in size; note: potency is the fitted concentration of half-maximal effect
# Summary of the method: (§6)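 Cells + NanoLuc/prosubstrate dispensed (600 cells/well) → 5 h at 37 C/5% CO2 → compounds in DMSO transferred → 40 h incubation at 37 C, luminescence read at 0, 8, 16, 24, 32, 40 h.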
# [17] = A CellTox Green Cytotoxicity Assay to monitor cytotoxicity in HEK293 cells - 0 hour (AID 1224869); note: nearly all actives have a fitted effect of over 50% in size
# Summary of the method: as §3
# [18] = A CellTox Green Cytotoxicity Assay to monitor cytotoxicity in HepG2 cells - 0 hour (AID 1224882); note: nearly all actives have a fitted effect of over 35% in size
# Summary of the method: as §5
# [19] = qHTS RealTime-Glo MT Cell Viability Assay in HepG2 cells - 32 hour (AID 1224877); note: nearly all actives have a fitted effect of over 55% in size; note: potency is the fitted concentration of half-maximal effect
# Summary of the method: as §6
# % is set by controls: 0 for no effect and ±100 for the full control effect.
compound,measurement,setting,value
C[C@]12CC[C@@H]3c4ccc(OC(=O)N(CCCl)CCCl)cc4CC[C@H]3[C@@H]1CC[C@@H]2O,Potency,[1],inactive
same,Potency,[2],inactive
same,"activity change, positive = activation",[3],-21.8% [at 42.5 µM]
same,Potency,[4],inactive
same,Potency,[5],inactive
same,Potency,[6],inactive
same,Potency,[7],inactive
same,Potency,[8],inactive
same,max response,[9],-6.19%
same,Potency,[10],inactive
same,Potency,[11],inactive
same,Potency,[12],inactive
same,Potency,[13],inactive
same,Potency,[14],inactive
same,Potency,[15],inactive
O=c1ssc(Cl)c1Cl,Potency,[1],89.8 µM (active)
same,"activity change, positive = activation",[3],-17.9%
same,Potency,[16],21.9 µM (active)
same,Potency,[4],15.5 µM (active)
same,Potency,[17],inactive
same,Potency,[5],21.9 µM (active)
same,Potency,[6],21.9 µM (active)
same,Potency,[7],17.4 µM (active)
same,Potency,[8],21.9 µM (active)
same,Potency,[10],38.9 µM (active)
same,Potency,[11],19.5 µM (active)
same,Potency,[12],19.5 µM (active)
same,Potency,[13],19.5 µM (active)
same,Potency,[14],24.5 µM (active)
same,Potency,[15],24.5 µM (active)
same,Potency,[18],inactive
Oc1cc(Cl)c(Cl)c(Cl)c1,Potency,[1],42.7 µM (active)
same,Potency,[2],29.1 µM (active)
same,"activity change, positive = activation",[3],-65.2%
same,Potency,[16],inactive
same,Potency,[17],inactive
same,Potency,[5],inactive
same,Potency,[6],13.1 µM (active)
same,Potency,[8],inactive
same,Potency,[10],inactive
same,Potency,[11],inactive
same,Potency,[19],inactive
same,Potency,[12],inactive
same,Potency,[14],inactive
same,Potency,[15],11.7 µM (active)
same,Potency,[18],inactive
COc1cccc2c1C(=O)c1c(O)c3c(c(O)c1C2=O)C[C@@](O)(C(=O)CO)CC3OC1CC(N2CCOC(OC)C2)C(O)C(C)O1 (stereo not given in full),Potency,[1],inactive
same,Potency,[2],inactive
same,"activity change, positive = activation",[3],-10.4% [at 42.5 µM]
same,Potency,[4],0.0301 µM (active)
same,Potency,[17],inactive
same,Potency,[5],0.0338 µM (active)
same,Potency,[6],inactive
same,Potency,[9],0.0213 µM (active)
same,Potency,[10],inactive
same,Potency,[11],23.9 µM (active)
same,Potency,[19],0.0425 µM (active)
same,Potency,[13],0.0425 µM (active)
same,Potency,[14],inactive
same,Potency,[15],inactive
same,Potency,[18],inactive
CC[C@H]1C[C@@H]2C[C@H]3c4[nH]c5ccc(OC)cc5c4CCN(C2)[C@@H]13,Potency,[1],inactive
same,Potency,[2],30.1 µM (active)
same,"activity change, positive = activation",[3],-44.1%
same,Potency,[17],inactive
same,Potency,[6],inactive
same,Potency,[7],inactive
same,Potency,[11],inactive
same,Potency,[19],inactive
same,Potency,[12],54 µM (active)
same,Potency,[13],54 µM (active)
same,Potency,[14],inactive
same,Potency,[15],inactive
same,Potency,[18],inactive
CC(C)(c1ccc(O)c(-c2ccccc2)c1)c1ccc(O)c(-c2ccccc2)c1,Potency,[1],25.3 µM (active)
same,Potency,[2],24.3 µM (active)
same,"activity change, positive = activation",[3],-69.8%
same,Potency,[16],49 µM (active)
same,Potency,[4],21.9 µM (active)
same,Potency,[17],inactive
same,Potency,[7],21.9 µM (active)
same,Potency,[8],49 µM (active)
same,Potency,[9],19.5 µM (active)
same,Potency,[12],49 µM (active)
same,Potency,[13],49 µM (active)
same,Potency,[14],inactive
same,Potency,[18],inactive
Cc1cc(C(C)(C)c2cc(C)c(O)c(C)c2)cc(C)c1O,Potency,[1],109 µM (active)
same,Potency,[2],26.4 µM (active)
same,"activity change, positive = activation",[3],-83.8%
same,Potency,[4],18.9 µM (active)
same,Potency,[17],inactive
same,Potency,[5],inactive
same,Potency,[7],23.7 µM (active)
same,Potency,[9],18.9 µM (active)
same,Potency,[10],inactive
same,Potency,[14],inactive
same,Potency,[15],inactive
CSCCCN=C=S,Potency,[1],inactive
same,Potency,[2],inactive
same,"activity change, positive = activation",[3],-13.5%
same,Potency,[16],inactive
same,Potency,[17],inactive
same,Potency,[5],inactive
same,Potency,[8],inactive
same,Potency,[10],inactive
same,Potency,[19],inactive
same,Potency,[14],inactive
same,Potency,[15],inactive
same,Potency,[18],inactive
O=C(CCl)Nc1ccccc1,Potency,[1],inactive
same,Potency,[2],19.3 µM (active)
same,"activity change, positive = activation",[3],-72.1%
same,Potency,[16],inactive
same,Potency,[17],inactive
same,Potency,[5],inactive
same,Potency,[9],38.9 µM (active)
same,Potency,[10],inactive
same,Potency,[11],inactive
same,Potency,[19],inactive
same,Potency,[12],inactive
same,Potency,[14],inactive
same,Potency,[18],inactive
CCCCCCCCCCCCCCCCCCn1cc[n+](C)c1,Potency,[1],22.4 µM (active)
same,Potency,[2],5.42 µM (active)
same,"activity change, positive = activation",[3],-74.3%
same,Potency,[4],7.72 µM (active)
same,Potency,[5],21.7 µM (active)
same,Potency,[6],19.4 µM (active)
same,Potency,[7],24.4 µM (active)
same,Potency,[8],inactive
same,Potency,[9],7.72 µM (active)
same,Potency,[10],21.7 µM (active)
same,Potency,[11],38.7 µM (active)
same,Potency,[19],24.4 µM (active)
same,Potency,[12],24.4 µM (active)
same,Potency,[13],19.4 µM (active)
same,Potency,[15],19.4 µM (active)
COc1cc(C=O)cc2c1[C@H](COC(N)=O)[C@]1(OC(C)=O)ON2C[C@H]2[C@@H]1N2C(C)=O,Potency,[1],inactive
same,Potency,[2],0.273 µM (active)
same,"activity change, positive = activation",[3],-41%
same,Potency,[4],0.0549 µM (active)
same,Potency,[17],inactive
same,Potency,[6],inactive
same,Potency,[8],inactive
same,Potency,[9],0.0309 µM (active)
same,Potency,[10],inactive
same,Potency,[11],inactive
same,Potency,[12],0.11 µM (active)
same,Potency,[13],0.0776 µM (active)
same,Potency,[14],inactive
same,Potency,[15],inactive
same,Potency,[18],inactive
C[CH2][Hg][N]1C(=O)C2C(C1=O)C1(Cl)C(Cl)=C(Cl)C2(Cl)C1(Cl)Cl (stereo not given),Potency,[1],13.5 µM (active)
same,"activity change, positive = activation",[3],-76.3% [at 19 µM]
same,Potency,[4],2.33 µM (active)
same,cytotoxicity,[17],-0.189% [at 15.8 µM]
same,Potency,[5],6.57 µM (active)
same,Potency,[6],4.65 µM (active)
same,Potency,[7],2.61 µM (active)
same,Potency,[8],7.37 µM (active)
same,Potency,[9],2.08 µM (active)
same,Potency,[10],4.65 µM (active)
same,Potency,[11],6.57 µM (active)
same,Potency,[19],6.57 µM (active)
same,Potency,[12],7.37 µM (active)
same,Potency,[13],6.57 µM (active)
same,"activity change, negative = cytotoxicity",[14],-4.29% [at 15.8 µM]
same,Potency,[15],4.65 µM (active)
same,cytotoxicity,[18],1.33% [at 15.8 µM]
